# STK33 inh: inhibitors of human STK33 kinase; Q9BYT3; ADP-Glo luminescence, MBP substrate; inhibition, % at 12.5 µM; 27,000 compounds, 0.44% hits; AID 2322; in the data active = inhibition above about 20%
# Target sequence (Q9BYT3 whole entry, looked up): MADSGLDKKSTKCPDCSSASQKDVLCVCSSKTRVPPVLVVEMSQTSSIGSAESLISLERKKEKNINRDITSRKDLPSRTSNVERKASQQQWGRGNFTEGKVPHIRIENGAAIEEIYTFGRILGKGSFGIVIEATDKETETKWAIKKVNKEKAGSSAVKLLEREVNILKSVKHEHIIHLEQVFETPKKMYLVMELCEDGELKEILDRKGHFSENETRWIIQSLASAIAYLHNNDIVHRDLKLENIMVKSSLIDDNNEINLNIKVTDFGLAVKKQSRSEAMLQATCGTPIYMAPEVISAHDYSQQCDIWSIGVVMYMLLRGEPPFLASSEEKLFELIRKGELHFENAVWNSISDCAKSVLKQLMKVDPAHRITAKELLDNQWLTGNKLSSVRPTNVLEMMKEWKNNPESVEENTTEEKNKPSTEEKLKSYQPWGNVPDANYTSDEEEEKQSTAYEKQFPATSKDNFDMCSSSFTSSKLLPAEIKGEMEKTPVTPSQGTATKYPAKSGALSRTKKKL
# mut p53 react: mutant p53 pathway reactivation | SW480 PUMA-promoter luciferase | 28,000 compounds, 1.5% hits | activation, % at 9.98 µM; in the data active = activation above about 52%
# ID4 binder: ID4 (human) binding; small molecule microarray, Flag-ID4 binding, fluorescence F/B; calls only; 31,000 compounds, 1.2% hits; P47928; call rule not given here;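 also: a binder raises fluorescence above local background on the spot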
# Active calls of the source: *; i = inactive; . = not tested or not shown; + = active, no number. In the library only some 2.1% were active in any assay of this set; here they are far more common.
SMILES,STK33 inh,mut p53 react,ID4 binder
COc1cc2ccc(=O)oc2c(O[C@@H]2O[C@H](CO)[C@@H](O)[C@H](O)[C@H]2O)c1OC,1,-3,i
Cn1c(SCC(=O)Nc2ccc(Cl)cc2Cl)nnc1-c1ccc(Br)cc1,-1,-7,i
COc1ccc(C(=O)CSc2nnc(-c3ccc(OC)c(OC)c3)n2-c2ccccc2)cc1,-2,-36,i
Cc1ccccc1S(=O)(=O)N1[C@H](CO)[C@H](c2ccccc2)[C@@H]1C#N,.,.,i
CN(C)C(=O)[C@]1(Cc2ccccc2)N=C(c2ccc(OCCCO)cc2)O[C@@H]1c1ccccc1,-1,.,.
CC(=O)Nc1ccc(OCC(O)CNC(C)C)cc1 (stereo unspecified),0,-2,+
COc1ccc(NC(=O)N(C)C[C@H]2Oc3cc(-c4ccc(C)cc4)ccc3S(=O)(=O)N([C@@H](C)CO)C[C@H]2C)cc1,.,-13,i
COc1ccccc1NC(=O)c1c(NC(=O)c2ccco2)sc(C)c1C,2,76*,i
C[C@@H]1CN([C@H](C)CO)S(=O)(=O)c2ccc(C3=CCCCC3)cc2O[C@@H]1CN(C)C(=O)Cc1cccnc1,.,-3,i
O=C(CSc1nnnn1-c1ccccc1)Nc1ccc(Cl)c(C(=O)O)c1,3,3,+
Cc1noc(C)c1S(=O)(=O)Nc1ccc2c(c1)CC(=O)N([C@H](C)CO)C[C@H](C)[C@H](CN(C)Cc1ccc(-c3ccccc3)cc1)O2,8,13,i
COc1ccc(C(=O)Nc2sc3c(c2C(N)=O)CCCC3)cc1OC,.,76*,i
Cc1ccc(OCC(=O)Nc2cccc(C(=O)O)c2)c(Br)c1,2,-84,i
C=C1CCC2(C(=O)OC3OC(CO)C(O)C(O)C3OC3OCC(O)C(O)C3O)CCC3(C)C(=CCC4C5(C)CCC(OC6OC(CO)C(O)C(O)C6O)C(C)(CO)C5CCC43C)C2C1 (stereo unspecified),-9,5,i
Cc1cc2nsnc2c(S(=O)(=O)NCC(=O)O)c1C,1,2,i
C[C@H]1CN([C@@H](C)CO)C(=O)c2cc(C3=CCCC3)cnc2O[C@H]1CN(C)C(=O)C1CCCCC1,.,.,i
Cc1ccc2nc(-c3cccnc3)cc(C(=O)Nc3sc(C)c(C)c3C(N)=O)c2c1,3,-7,i
COc1ccc(NC(=O)C(Cc2ccccc2)N2C(=O)c3ccccc3C2=O)cc1 (stereo unspecified),3,3,i
CCC(=O)N(C)C[C@H]1Oc2ncc(C#Cc3ccc(OC)cc3)cc2C(=O)N([C@@H](C)CO)C[C@H]1C,.,4,i
Cc1ccc(-c2nnc(SCC(=O)Nc3ccccc3F)n2C)cc1,-1,60*,i
COc1ccc(C(=O)Nc2sc3c(c2C(=O)NC2CCS(=O)(=O)C2)CCCC3)cc1OC (stereo unspecified),3,-5,i
CCc1ccc(OCC(=O)Nc2cccnc2)c(Br)c1,-10,96*,i
O=C(COc1cc(Cl)c(Cl)cc1Cl)Nc1cccnc1,-1,117*,i
C[C@@H]1CN([C@H](C)CO)C(=O)Cc2cc(NC(=O)Cc3ccccc3)ccc2O[C@@H]1CN(C)C(=O)Nc1ccccc1,0,-1,i
NCCCCCCNC(=O)[C@@H]1C[C@@H]2C(=O)NCC(=O)N2[C@@H]1c1ccc(O)cc1,.,.,+
SMILES,STK33 inh,mut p53 react,ID4 binder
COc1ccc(-c2oc3c(OC)c(OC)c(OC)c(O)c3c(=O)c2OC)cc1OC,7,-24,.
CNC[C@H]1Oc2ncc(-c3ccc(OC)cc3)cc2C(=O)N([C@H](C)CO)C[C@H]1C,.,.,i
COc1c(C2OCC(O)C(O)C2O)c(O)cc2oc(-c3ccc(OC4OC(C)C(O)C(O)C4O)cc3)cc(=O)c12 (stereo unspecified),-1,-4,i
COc1ccccc1S(=O)(=O)N[C@@H]1C=C[C@@H](CC(=O)NCc2cccc(F)c2)O[C@H]1CO,.,.,i
COc1ccc([Si](C)(C)[C@@H]2[C@@H](CCO)O[C@]3(C(=O)N(Cc4ccc(NC(C)=O)cc4)c4ccccc43)[C@H]2C)cc1,15,.,i
Cc1ccc(-c2noc(CCC(=O)Nc3ccccc3[N+](=O)[O-])n2)cc1,4,17,i
C[C@H]1CN([C@@H](C)CO)C(=O)c2cc(NC(=O)CCN3CCOCC3)ccc2O[C@H]1CN(C)Cc1ccc(Cl)c(Cl)c1,-1,.,.
CC(C)(C)c1ccc(OCC(=O)Nc2ccccc2C(N)=O)c(Br)c1,-1,85*,i
CC(CNC(=O)c1ccco1)NC(=O)c1ccco1 (stereo unspecified),-3,-2,+
Cc1c(NC(=O)CN(c2cccc(F)c2)S(C)(=O)=O)c(=O)n(-c2ccccc2)n1C,-3,4,i
CCOc1ccc(OCC(=O)Nc2ccc(C)cc2[N+](=O)[O-])cc1,2,32,i
COc1cc(OC)cc(-c2nnc(SCC(=O)Nc3ccccc3)o2)c1,0,102*,i
O=C(O)CCSc1nc(-c2ccccc2)c(-c2ccccc2)[nH]1,0,-7,+
COc1ccc(NC(=O)N(C)C[C@H]2Oc3ccc(NC(=O)Nc4c(C)noc4C)cc3CC(=O)N([C@@H](C)CO)C[C@@H]2C)cc1,2,.,.
COc1cc(OC)c2c(=O)cc(-c3ccccc3)oc2c1,-33,.,.
NS(=O)(=O)c1ccc(N=Cc2c(O)[nH]c3ccccc23)cc1,94*,2,.
Cn1ccc2cc(NC(=O)Nc3cccnc3)ccc21,.,80*,+
COc1cc2oc(-c3ccccc3)cc(=O)c2c(O)c1OC,9,3,i
Cc1cc(OCC(=O)Nc2cccnc2)ccc1[N+](=O)[O-],0,48,i
C[C@@H]1CN([C@H](C)CO)C(=O)Cc2cc(NC(=O)C3CCCCC3)ccc2O[C@H]1CN(C)Cc1ccncc1,-2,.,.
C[C@@H]1CN([C@H](C)CO)C(=O)c2cc(NS(=O)(=O)c3cn(C)cn3)ccc2O[C@H]1CN(C)C(=O)Nc1ccc(F)cc1,0,3,i
Cc1cc(C)nc(SCc2csc(N)n2)n1,-2,9,+
O=C(COc1ccc(Cl)cc1)Nc1cccnc1,5,29,i
O=C(COc1cccc(-c2cnc3ccccc3n2)c1)c1ccccc1,-3,40,i
CNC[C@H]1Oc2ccc(NS(=O)(=O)c3cccs3)cc2CC(=O)N([C@H](C)CO)C[C@H]1C,-1,-4,i
CCNC(=O)C[C@@H]1CC[C@@H](NC(=O)C2CCC2)[C@H](CO)O1,.,.,i
C[C@@H]1CN([C@H](C)CO)C(=O)c2cc(C#Cc3cccc(F)c3)cnc2O[C@@H]1CN(C)CC1CCCC1,.,.,i

# High-throughput results as filed in PubChem BioAssay.
